Among all 50,000 compounds or so, about 800 (1.6%) showed an effect of 50% or more. The sample holds strong results, similar compounds and a random draw of the others, so the mix is not that of the screen.

The values that follow come from PubChem BioAssay AID1240 (Sanford-Burnham Center for Chemical Genomics, 2008).

The assay deals with Bcl-2-like protein 10 (Homo sapiens) (UniProt Q9HD36). As to the kind of experiment: Phenotype converters, Bcl-B/TR3 peptide binding displacement, primary biochemical FP (AID 1240).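 Also: 0% = Bcl-B with tracer peptide and DMSO and 100% = tracer peptide lacking Bcl-B.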 To be noted: GST-Bcl-B / FITC-TR3 peptide fluorescence polarization; stronger effect = higher value; compound at 3.75 mg/L. (Polarisation of emitted light reports the rotation of a fluorescent probe.)
Sequence of Bcl-2-like protein 10 (Homo sapiens) (Q9HD36 whole entry, looked up): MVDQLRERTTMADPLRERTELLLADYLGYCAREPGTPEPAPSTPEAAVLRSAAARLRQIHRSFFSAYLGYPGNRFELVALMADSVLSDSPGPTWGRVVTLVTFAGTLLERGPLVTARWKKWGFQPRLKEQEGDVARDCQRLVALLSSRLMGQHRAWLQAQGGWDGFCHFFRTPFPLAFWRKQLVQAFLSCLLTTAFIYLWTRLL
As to `O=C(NC(=S)Nc1ccc2oc(-c3ccccc3)nc2c1)c1ccccc1`, the displacement was -10.6%.

As for `CCCCN(CC)c1cnn(-c2ccccc2)c(=O)c1N`, the displacement is 10.6%. As to `CCOC(=O)c1c(NC=O)sc2c1CCC/C2=N\O`, the displacement is 148%.

For the compound `O=C(CCCC(=O)OCC(F)(F)C(F)F)Nc1nccs1`, the displacement is 9.8%. With `C=CCN1C(=O)/C(=C\c2cn(C)c3ccccc23)C(=O)NC1=S` the figure was -18.2%. As to `O=C(CCN1C(=O)/C(=C/c2cccs2)SC1=S)Nc1ccc(F)cc1`, the displacement was 10.6%.

Take `O=C(Nc1ccccc1C(=O)Nc1ccccn1)c1ccc([N+](=O)[O-])cc1`: the displacement turned out to be 45.1%.

Consider `COc1cc(/C=C2\SC(=S)N(C)C2=O)cc(Br)c1O`, for which the displacement was -47.9%. On to `COc1ccc(CC(=O)Nc2ccc(Cl)c(C(F)(F)F)c2)cc1OC`, for which the displacement is 6.1%. As for `CN(C)N1C(=O)c2ccc3c4c(ccc(c24)C1=O)CC3`, the figure is 6.4%; as for `C=CCN1C(=O)/C(=C\c2ccc(OCc3ccccc3)cc2)SC1=S`, 11.4%; as for `Cc1cc(/C=C2\C(=O)NC(=O)N(c3ccc4c(c3)OCO4)C2=O)c(C)n1-c1ccccc1`, 16.1%.

As to `COc1cc(OC)c(/C=C2/SC(NC(C)=O)=NC2=O)cc1Br`, the displacement stood at 138%. For `O=c1oc2cc(OCc3ccc(F)cc3)ccc2cc1-c1nc2ccccc2s1`, the displacement was 52.5%.

In the case of `Cc1c(C(=O)O)cccc1-n1c(=O)c2cc3c(=O)n(-c4cccc(C(=O)O)c4C)c(=O)c3cc2c1=O`, the displacement came to 14%. In the case of `COc1ccc(-c2nc3ccccc3o2)cc1NC(=O)c1cc2ccccc2cc1OC`, the displacement is -8.6%. With `COc1cc(/C=C2/C(=O)NC(=O)N(c3ccc(C)cc3)C2=O)ccc1OCCOc1ccc([N+](=O)[O-])cc1` the figure was 10.8%.

On to `COc1cc([N+](=O)[O-])ccc1-c1ccc(/C=C2/C(=N)N3N=C(C(C)C)SC3=NC2=O)o1`, for which the displacement amounted to 77%. As for `COC(=O)c1ccc(C(=O)OC)c(NC(=O)/C=C/c2ccc(Cl)cc2)c1`, the figure is -6.4%. As for `COCCN1C(=O)/C(=C/c2ccc(O)c(OC)c2)SC1=S`, the figure is -4.4%; as for `Cc1ccc(-c2ccc(OCC(=O)N3CCCc4ccccc43)cc2)cc1`, 59.3%. With `COc1ccc(/C=C/C=C2\NC(=S)NC2=O)cc1` the figure was 128%; with `O=C(c1cccc(F)c1)N1CCN(c2ccc(F)cc2)CC1`, -11.6%; with `CCCCOC(=O)Nc1ccc(S(=O)(=O)Nc2cc(C)ccc2C)cc1`, 7.1%. Turning to `O=C1c2ccccc2-c2onc3ccc(Cl)c1c23`, the displacement is 40.4%. `Cc1ccccc1NC(=O)c1ccc2ccccc2n1`: the displacement is -3.8%. On to `Cc1cc(OCC(=O)Nc2ccc(Nc3ccccc3)cc2)ccc1Br`, for which the displacement is 1.1%. With `COc1ccccc1C1CC(c2ccc(F)cc2)=NN1c1ccccc1` (stereo unspecified) the figure was 5.4%; with `COc1ccc(C(=O)NC(=S)NCc2ccco2)cc1`, 9.4%. As for `COC(=O)c1sccc1NC(=O)c1cc(-c2ccc(OC)cc2OC)nc2ccccc12`, the displacement amounted to 16.4%.

Regarding `COc1ccccc1N1C(=O)c2ccc3c4c(ccc(c24)C1=O)CC3`, the displacement was 13.4%. As to `Cc1sccc1/C=N/NC(=O)C1CC1`, the displacement is 3%. In the case of `CCOc1ccc(/C=C2\SC(=S)N(CCC(=O)Nc3cccnc3)C2=O)cc1`, the displacement was found to be 77%. As for `CCOc1ccc(Br)cc1C=Nc1c(C)n(C)n(-c2ccccc2)c1=O`, the figure is -1.8%; as for `O=[N+]([O-])c1ccc(COc2ccccc2/C=N/Nc2nc3ccccc3s2)cc1`, -2.1%. As for `Cc1ccc2nc(/C(C#N)=C\c3cc(Br)ccc3OC(C)C)[nH]c2c1`, the figure is 13.1%; as for `Cc1cc(C=C2C(=O)c3ccccc3C2=O)c(C)n1-c1ccc(Cl)cc1`, 100%. Consider `COc1ccc(C2CC(=O)C3=C(C2)Nc2ccccc2NC3c2cccc(OC)c2OC)cc1OC` (stereo unspecified), for which the displacement was -3.7%. With `CCOC(=O)C1=C(C)N=c2s/c(=C\c3ccc(OC)c(OC)c3OC)c(=O)n2C1c1ccccc1` (stereo unspecified), the displacement was found to be 210%.

Regarding `O=C(N/N=C/c1cccnc1)/C(=C\c1cccs1)NC(=O)c1ccccc1`, the displacement is -9.3%. For the compound `CN(C)c1ccc(/C=C2\SC(N3CCN(C4=NC(=O)/C(=C\c5ccc(N(C)C)cc5)S4)CC3)=NC2=O)cc1`, the displacement was found to be -12.9%. With `CCOc1cccc(C(=O)Nc2cc(-c3nc4cc(C)cc(C)c4o3)ccc2C)c1` the figure was 9.5%; with `O=[N+]([O-])c1ccccc1/C=N/N1CCN(Cc2ccc(Cl)cc2)CC1`, -1.7%. With `Cc1ccc(/C=C/C(=O)Nc2cccc3cccnc23)o1` the figure was 91.4%. With `O=C(COc1ccc([N+](=O)[O-])cc1)Nc1ccc2nn(-c3ccc(F)cc3)nc2c1` the figure was 9%; with `O=C(Nc1ccccc1C(=O)NCCCn1ccnc1)c1ccccc1`, 83.5%; with `O=c1nc(/C=C/c2cc3c(cc2Br)OCO3)cc(C(F)(F)F)[nH]1`, 115%.

For the compound `CCN(Cc1ccccc1)C(=O)c1ccccc1[N+](=O)[O-]`, the displacement came out at -11.3%.

Take `Clc1ccc(OCCCN2CCCCC2)cc1`: the displacement was determined as -10%.

Consider `O=C(c1nn2c(C(F)(F)F)cc(-c3ccco3)nc2c1Cl)N1CCN(Cc2ccccc2)CC1`, for which the displacement was 1.1%. As to `CC(=O)N1N=C2CC(C)(C)OCC2C1c1ccccc1` (stereo unspecified), the displacement turned out to be 12%. With `O=C1NC(=O)C(=Cc2ccc(OC(=O)c3cccc([N+](=O)[O-])c3)cc2)C(=O)N1` the figure was 1.8%; with `CCOc1ccc(C(=O)Nc2ccc3oc(-c4ccncc4)nc3c2)cc1Cl`, -9.5%. As for `O=C1/C(=C/c2ccc(I)o2)SC(=S)N1c1cccc(C(F)(F)F)c1`, the figure is 55.7%; as for `COC(C(=O)NNC(=O)c1cccc(Cl)c1)c1ccccc1` (stereo unspecified), -5.9%; as for `Cc1ccc(OCc2nnc(NC(=O)Nc3cccc(Cl)c3)s2)cc1C`, 14.2%. With `Cc1nc2c(sc3nc(C)c(C)c(C)c32)c(=O)o1` the figure was 0%. On to `O=C1ON=C(c2ccc(Cl)cc2)/C1=C/c1ccc(O)cc1`, for which the displacement is 4.4%. With `COc1ccc(C2/C(=C(\O)c3ccc(C)cc3)C(=O)C(=O)N2c2nncs2)cc1` (stereo unspecified) the figure was 13.6%; with `CC(=O)c1cc(F)c(N2CCN(C(=O)c3ccccc3Br)CC2)cc1C`, -5.4%; with `O=C(Nc1cccc(-c2nc3cc(Cl)ccc3o2)c1)c1cccc([N+](=O)[O-])c1`, -3.3%. With `COCCN1C(=O)/C(=C\c2ccc3c(c2)OCO3)C(C(=O)OC)=C1C` the figure was -8%; with `CCOC(=O)C(C(C)=O)c1cc(NS(=O)(=O)c2ccc(C)cc2)c2ccccc2c1NS(=O)(=O)c1ccc(C)cc1` (stereo unspecified), 78.8%. As for `COc1ccc(NC(=O)C2=C(C)NC(=O)NC2c2cccc(Cl)c2)cc1` (stereo unspecified), the figure is 83.7%. With `CCOC(=O)c1c(NC(=O)c2ccccc2)sc2c1CCC/C2=N/O`, the displacement is -0.2%. For the compound `CN1C(=O)C(=Cc2ccc(-c3ccc(Cl)c(C(=O)O)c3)o2)C(=O)N(C)C1=O`, the displacement was 14.5%. With `O=C(Nc1nc(-c2ccc(F)cc2)cs1)c1ccc(S(=O)(=O)N2CCCCCC2)cc1` the figure was 129%; with `O=C(NCc1cccs1)c1cc2n(n1)C(C(F)(F)F)CC(c1cccs1)N2` (stereo unspecified), 0%; with `CNc1c(Cl)c(Cl)c(Cl)c2c1C(=O)c1ccccc1C2=O`, 11.2%.

As to `CN1CCN(C(=O)CCN2C(=O)c3cccc4cccc(c34)C2=O)CC1`, the displacement is 18.2%.

Regarding `O=C(N(c1cccc(C(F)(F)F)c1)C1C=CS(=O)(=O)C1)C(F)(F)F` (stereo unspecified), the displacement was 14.6%. On to `O=C(CC1S/C(=N\N=C\c2ccccc2)NC1=O)Nc1ccc(C(=O)O)cc1` (stereo unspecified), for which the displacement worked out at 69.5%.

For the compound `O=[N+]([O-])c1cnc(-c2ccccc2)nc1`, the displacement was found to be -3.2%. With `CC(=O)N(C1=C(N2CCCCC2)C(=O)c2ccccc2C1=O)c1ccc(C)cc1` the figure was 11.1%; with `O=C(/C=C/c1ccccc1)C1=C(O)C(=O)N(c2ccccc2)C1c1ccccc1F` (stereo unspecified), 2%; with `COC(=O)c1cc(C(=O)Nc2cc(C)ccn2)cc([N+](=O)[O-])c1`, 3.9%.

In the case of `O=C(Nc1ccc(-c2nnc(-c3ccccc3)o2)cc1)c1cccs1`, the displacement was determined as 15.3%. `COc1ccc(C(=O)Nc2sc(Cc3ccccc3)c(C)c2C(N)=O)cc1`: the displacement is -16.5%. On to `Cc1cc(/C=C2\C(=O)NC(=S)N(c3ccc(Br)cc3)C2=O)c(C)n1C`, for which the displacement was -2.4%. As for `CCOc1cc(/C=C2/C(=O)ON=C2c2ccc(Cl)cc2)ccc1OC`, the displacement was 118%. Turning to `Cc1oc2c(CN(CC(C)C)CC(C)C)c(O)ccc2c(=O)c1-c1nc2ccccc2s1`, the displacement worked out at 12.7%. In the case of `Cc1ccc(N=Cc2c(O)n(-c3ccccc3)c(=O)[nH]c2=O)cc1`, the displacement is -5.6%. With `CCOc1cc(/C=C2\SC(=S)N(CC(C)C)C2=O)ccc1O` the figure was 15.9%. For `CCOC(=O)CN1C(c2ccccc2OC)Nc2ccc(Br)cc2C1c1ccccc1` (stereo unspecified), the displacement was 15.6%. As for `COC(=O)c1c(-c2cc(C)ccc2C)csc1N`, the figure is -6.2%.

With `CCc1ccc(/C=C2\C(=O)NN(c3ccc(Cl)c(Cl)c3)C2=O)cc1`, the displacement was 5.7%.

In the case of `CCOc1cccc(=O)c2c(C)oc(C)c12`, the displacement came out at 16.8%. With `O=C(Cn1cc(/C=C2\NC(=O)NC2=O)c2ccccc21)Nc1ccccc1` the figure was 7.5%. `Cc1ccnc(N2C(=O)c3ccc(C(=O)O)cc3C2=O)c1`: the displacement is 1.9%. Regarding `COc1ccc(C2C(C(=O)c3cccs3)=C(O)C(=O)N2c2nncs2)cc1` (stereo unspecified), the displacement came to 143%.

Regarding `CN(C)c1ccc(-c2ncnn2-c2sc3c(c2C#N)CCCC3)cc1`, the displacement is 3.1%. Consider `C=CCn1c(C)nc2c(cnn2-c2ccccc2)c1=O`, for which the displacement is -0.7%. With `COc1cc2nc(-c3ccc([N+](=O)[O-])c(C)c3)oc(=O)c2cc1OC` the figure was -11.4%.

For the compound `COc1ccc(N(CC(=O)NCCc2ccccc2)S(C)(=O)=O)c(OC)c1`, the displacement is 3.4%.

Consider `CCOC(=O)C1=C(C)N=c2s/c(=C\c3c[nH]c4ccccc34)c(=O)n2C1c1cccc(OC)c1` (stereo unspecified), for which the displacement was 32.8%. For the compound `COc1ccc(-c2ccc(/C=C3/C(=O)NC(=O)N(c4ccc(C)cc4)C3=O)o2)c([N+](=O)[O-])c1`, the displacement came out at 83.5%.

As to `O=C1c2ccc([N+](=O)[O-])cc2C(=O)C1c1ccc2ccccc2n1` (stereo unspecified), the displacement worked out at 7.6%. With `COc1ccc(N(CC(=O)NC(C)c2ccccc2)S(=O)(=O)c2ccc(C)cc2)c(OC)c1` (stereo unspecified) the figure was 2.3%; with `CCc1ccc(-n2c(C)cc(/C=C3/NC(=O)NC3=O)c2C)cc1`, -6.3%; with `O=C(Nc1ccc2nn(-c3ccc(Cl)cc3)nc2c1)c1cccnc1`, 29.6%. For `COc1cc(/C=c2\sc3nc4ccccc4n3c2=O)cc(I)c1OCCOc1cccc(C)c1`, the displacement is 10.9%. Consider `O=C(Nc1nc2ccc(Br)cc2s1)c1cccs1`, for which the displacement was -3.7%. Turning to `O=c1oc2cc([N+](=O)[O-])ccc2nc1/C=C(\O)c1cccs1`, the displacement stood at 94%. For the compound `O=C(O)c1cnn2c(C(F)(F)F)cc(-c3cccs3)nc12`, the displacement is 5.9%.

Consider `COc1ccc(/C=C/C(=O)Nc2ccc(Br)cc2C(=O)c2cc(OC)c(OC)c(OC)c2)cc1OC`, for which the displacement stood at 1.6%.

Consider `Cc1ccsc1/C=C(/C#N)c1nc(-c2ccc(-c3ccccc3)cc2)cs1`, for which the displacement was 3.1%.
